# About 83,000 compounds went through this panel and 20% of them were active in at least one assay; those are over-represented in the sample as a whole.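 Cells were grown in 96-well plates and exposed to the test compound at a single concentration for 48 hours; results are reported as percent growth, with values below 10 considered active.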 Unmarked numbers belong to inactive results. Active and inactive are the calls of the source.
# Test system: NCI-H460 lung
# Assay: NCI-60 one-dose screen, 48 h (100 = growth as untreated, 0 = no growth, -100 = all killed)
# Conditions: 10 µM unless noted
row,Compound,growth
1,OCNc1ccc(-n2cnc3cc(-c4ccc(O)cc4)ccc32)cc1C(F)(F)F,9.72% (active)
2,Cc1cc2nc3c4ccccc4n(CCNCCN(C)C)c3nc2cc1C,5.46% (active)
3,COc1ccc2c(c1)C(=N/N=C(\C)c1ccc(OC)c(S(N)(=O)=O)c1)C(=O)N2,101%

# Test system: HOP-92 NSCLC
# Assay: as above
# Conditions: 10 µM unless noted
row,Compound,growth
1,O=C(COc1ccc(NC(=O)Nc2ccc(Cl)c(Cl)c2)cc1)N=Nc1c(O)[nH]c2ccccc12,-41% (active)
2,COc1ccc(-c2nnc3ccc(N/N=C/c4ccc(O)cc4)nn23)cc1,31.3%
3,CCCSc1nc(NCCc2c[nH]c3ccccc23)c(C#N)c(-c2ccccc2)n1,78.9%
4,CSc1ccc(C(=O)Nc2ccc3nnn(/C(C#N)=C/c4ccccn4)c3c2)cc1,-24.8% (active)
5,CC(=O)OC[C@@]1(C)C2CC[C@]3(C)C(CC=C4C5CC(C)(C)CC[C@]5(C(=O)Nc5cccc(C)c5)CC[C@]43C)[C@@]2(C)C[C@@H](OC(C)=O)[C@@H]1OC(C)=O (stereo partly specified),50.8%
6,CN(C)c1ccnc(CNCCSC2(c3ccccc3)c3ccccc3C=Cc3ccccc32)c1,-17.2% (active)
7,Cn1cc(-c2nnc(N)nc2-c2c[nH]c3ccc(F)cc23)c2cccnc21,92.8%
8,Clc1cccc(-c2ccc(OCCCN3CCN(c4ccncc4)CC3)cc2)c1,-1.12% (active)
9,Cc1ccccc1[C@H]1C(C(=O)c2ccc(Cl)cc2)C2(N[C@@H]1c1ccccc1)C(=O)Nc1ccc(Br)cc12 (stereo partly specified),-21.3% (active)
10,CN(C)c1ccnc(CNCCSC2(c3ccc(C(F)(F)F)cc3)c3ccccc3C=Cc3ccccc32)c1,-10.1% (active)
11,O=C(c1ccc(OCCN2CCOCC2)cc1)C1[C@H](c2ccc(Cl)cc2)[C@@H](c2ccccc2)NC12C(=O)Nc1ccc(Cl)cc12 (stereo partly specified),-11.8% (active)
12,COc1cc(CNC(=O)/C=C/c2ccc3c(c2)OCO3)ccc1OCc1cn(-c2ccc([N+](=O)[O-])cc2)nn1,96.7%
13,CC(=O)Nc1ccc(-c2nc3cc(-c4ccc(O)cc4)ccc3n2C)cc1,36.4%
14,Clc1cccc(Cl)c1/C=C/c1cc(/C=C/c2ccc(Br)cc2)c2ccccc2n1,86.2%
15,COc1cc(OC)cc(-c2cc3ccc(N(C)C)cc3c(=O)[nH]2)c1,94.2%
16,CNC(=O)c1cc(Oc2ccc3nc(NC(=O)Nc4cccc(OC(F)(F)F)c4)sc3c2)ccn1,-63% (active)
17,N#Cc1c(-c2ccc(Br)cc2)nc2n[nH]c(-c3ccc(Br)cc3)c2c1-c1ccc(F)cc1,112%
18,CCN1CCN(Cc2ccc(C(=O)Nc3cccc(C#Cc4cccc5[nH]nc(N)c45)c3)cc2C(F)(F)F)CC1,-69.8% (active)
19,O=c1[nH]n(C(=S)N/N=C/c2ccccc2Cl)c(=O)c2ccccc12,-0.742% (active)

row,Compound,growth
1,CC1(C)CC[C@]2(C(=O)Nc3ccccc3)CC[C@]3(C)C(=CCC4[C@@]5(C)C[C@@H](O)[C@H](O)[C@@](C)(CO)C5CC[C@]43C)C2C1 (stereo partly specified),39.1%
2,Nc1nnc(-c2c[nH]c3ncc(Br)cc23)c(-c2c[nH]c3ccc(F)cc23)n1,72.9%
3,COc1ccc(C(=O)/C=C/c2ccccc2Br)cc1S(N)(=O)=O,76.8%
4,CSc1ccccc1NC(=O)c1ccc2nn(/C(C#N)=C/c3ccccn3)nc2c1,-23.8% (active)
5,O=C(N=Nc1c(O)[nH]c2ccc(Cl)cc12)c1ccc2nc(-c3ccccc3)[nH]c2c1,77%
6,CC(=O)Oc1ccccc1C(=O)[Se]C(=NC1CCCCC1)NC1CCCCC1,-13.6% (active)
7,CSc1ccc(NC(=O)c2ccc3nnn(/C(C#N)=C/c4ccccn4)c3c2)cc1,-77.6% (active)
8,COc1ccc(C(=O)/C=C/c2cccnc2)cc1S(N)(=O)=O,56.5%
9,Cc1ccc([C@H]2C(C(=O)c3ccc(Cl)cc3)C3(N[C@@H]2c2ccccc2)C(=O)Nc2ccccc23)cc1 (stereo partly specified),-3.21% (active)
10,CN(C)CCCNC(=O)c1cc(NC(=O)c2cc(NC(=O)c3ccc(C#Cc4ccccc4)cc3)cn2C)cn1C,-26% (active)
11,COc1ccc(C(=O)/C=C/c2cccc3ccccc23)cc1S(N)(=O)=O,73%
12,COc1ccc(NC(=O)c2sc3nc(C(C)C)ccc3c2N)cc1,61.4%
13,COc1ccc([C@H](C)Nc2nc(Cl)nc3ccccc23)cc1,46.1%
14,COc1cc2oc(-c3cccc(NC(=O)[C@H](Cc4ccccc4)NC(=O)OC(C)(C)C)c3)cc(=O)c2c(OC)c1OC,61.7%
15,Cc1ccc(C(=O)CSc2nc3ccc(F)cc3c(=O)n2-c2ccc(Cl)cc2)cc1,-2.96% (active)
16,CC(C)Sc1nc(NCCc2c[nH]c3ccccc23)c(C#N)c(-c2ccc(F)cc2)n1,20.1%
17,OCNc1ccc(-n2cnc3cc(-c4ccc(O)cc4)ccc32)cc1C(F)(F)F,65.1%
18,Cc1cc2nc3c4ccccc4n(CCNCCN(C)C)c3nc2cc1C,10.5%
19,COc1ccc2c(c1)C(=N/N=C(\C)c1ccc(OC)c(S(N)(=O)=O)c1)C(=O)N2,79%

# Source: PubChem BioAssay (NCI)
